Only some compounds are listed: those with a hit (about 19% of all), similar ones and a draw of the others.
TDP1 cell noCPT – qHTS for Inhibitors of human tyrosyl-DNA phosphodiesterase 1 (TDP1): qHTS in cells in absence of CPT; hit rate 15% among 420,000; Potency, µM (doses to about 46.2 µM), inactives show at the top dose activity change, negative = growth inhibition, most hits filed as inhibitors; AID 686978, 2013; DT40 Tdp1-/- hTDP1 cells, no CPT, ATP luminescence, 48 h; further: nearly all actives have a fitted effect of over 55% in size
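Camptothecin absent (DMSO only). Human TDP1-complemented DT40 knockout cells, 400 cells/well, 37 °C for minimum 48 hr; ATP measured via CellTiter-Glo, 30 min dark incubation, luminescence.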
Gal4-VP16 FLuc – Gal4-VP16 reporter inhibition counter-screen. Drosophila S2 Gal4-VP16 UAS-luciferase, luminescence, 20 h. Potency, µM (series often up to 53.6 µM), without a hit: at the top dose activity, negative = inhibition, most hits filed as inhibitors. hit rate 3.5% among 310,000. AID 2546;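 further: Gal4-VP16 expression switched on by copper sulfate through the metallothionein promoter; nearly all actives have a fitted effect of over 50% in size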
RORgamma inh – ROR gamma (mouse) transcription inhibition. Drosophila S2 Gal4-RORgamma UAS-luciferase reporter, 20 h. Potency, µM (highest dose often 53.6 µM), for the others: top-dose activity change, negative = inhibition, actives largely listed as inhibitors. hit rate 5.4% among 310,000. AID 2551. P51450; further: nearly all actives have a fitted effect of over 60% in size
Target sequence (P51450 whole entry, looked up, the tested form may be a part): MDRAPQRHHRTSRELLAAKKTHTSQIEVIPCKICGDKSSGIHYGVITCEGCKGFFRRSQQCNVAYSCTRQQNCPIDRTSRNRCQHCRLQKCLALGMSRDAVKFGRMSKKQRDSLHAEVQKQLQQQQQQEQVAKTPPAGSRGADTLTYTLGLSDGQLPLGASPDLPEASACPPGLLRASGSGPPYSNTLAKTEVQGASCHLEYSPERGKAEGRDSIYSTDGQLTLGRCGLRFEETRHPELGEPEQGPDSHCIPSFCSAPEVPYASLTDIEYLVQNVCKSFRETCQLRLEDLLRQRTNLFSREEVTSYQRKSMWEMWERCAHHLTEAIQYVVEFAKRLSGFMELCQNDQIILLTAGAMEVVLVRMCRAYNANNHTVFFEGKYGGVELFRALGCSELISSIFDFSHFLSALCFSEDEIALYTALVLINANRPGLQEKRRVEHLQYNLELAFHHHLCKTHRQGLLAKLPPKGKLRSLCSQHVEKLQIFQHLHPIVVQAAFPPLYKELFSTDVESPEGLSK
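Schneider cells (Drosophila), stable Gal4 DBD–ROR gamma + UAS-luc; 1 hr cmpd preincubation; Cu2+ induction 700 uM final; 20 hr ambient; luminescence.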
DT40 TDP1 CPT – DT40-hTDP1 cell growth loss with CPT. chicken DT40 Tdp1-/-;hTDP1 cells + 20 nM CPT, ATP luminescence, 48 h. hit rate 12% among 420,000. AID 686979. Potency, µM (doses to about 46.2 µM), without a hit: at the highest dose activity change, negative = growth inhibition, usual class: inhibitors; further: nearly all actives have a fitted effect of over 55% in size
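Cell growth measured by CellTiter-Glo luminescence after a minimum 48 h, 37 C compound exposure with 20 nM CPT in Tdp1-knockout DT40 cells stably expressing hTDP1, seeded 400/well; qHTS titration format.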
TDP1 inh – inhibitors of human tyrosyl-DNA phosphodiesterase TDP1. Q9NUW8. recombinant TDP1, AlphaScreen DNA substrate cleavage. Potency, µM (series often up to 130 µM), for inactives: at the top dose activity change, negative = inhibition, actives largely listed as inhibitors. hit rate 0.28% among 350,000. AID 485290; further: nearly all actives have a fitted effect of over 40% in size
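Compounds were preincubated with Tdp1 (1 nM final) for 15 min at room temperature before substrate (15 nM final) started a 5 min reaction; beads (10 ug/ml final) were then added for 10 min before AlphaScreen detection.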
The depositor's hits bear a star; ? = inconclusive; . = no result given; [ ] = another dose, or the depositor's remark. The call rests on the fitted dose curve; in most records, active means well fitted curve in the direction sought with a large enough effect; inconclusive means small, poorly fitted or top-dose-only effect, or another doubt; inactive means no such curve, though single readings can be large; an effect the other way counts as inactive or inconclusive. On the % scale 0 is the no-effect control and ±100 the full control effect; potency means the concentration at half of the fitted maximal effect.

SMILES	TDP1 cell noCPT	Gal4-VP16 FLuc	RORgamma inh	DT40 TDP1 CPT	TDP1 inh
O=S(=O)(Nc1ccc2c(c1)nc1n2CCN(Cc2ccccc2)C1)c1ccc(F)cc1	?	3.7%	-1.9%	25.9µM*	8.4%
CCC1CCCCN1CCCNC(=O)c1ccc2c(c1)N(Cc1ccccc1)C(=O)c1ccccc1S2(=O)=O (stereo not given)	?	.	.	?	3.5%
COc1cc([N+](=O)[O-])ccc1NC(=S)NCc1ccccn1	0.4%	-25.9%	?	-1.3%	-1.8%
COc1ccc(CCNC(=O)C/C(C)=N/NC(=O)c2ccc(Cl)cc2Cl)cc1OC	22.5%	3.8%	0.0%	-3.1%	3.9%
CCn1cc(Br)c(C(=O)N2CCN(c3ccccc3)CC2)n1	-12.1%	15.2%	22.6%	-6.5%	7.1%
O=C(O)Cn1cc2c(n1)CCCC2	-9.7%	2.0%	9.7%	10.0%	-2.2%
CN(C)S(=O)(=O)N1CCC(Oc2cccc(C(=O)N3CCSCC3)c2)CC1	-25.7%	14.0%	?	-1.1%	2.5%
Cc1nc2c(-c3ccc(F)cc3)c(C)nn2c(C)c1CCC(=O)N1CCC(Cc2ccccc2)CC1	23.1µM*	1.3%	22.6%	?	-6.1%
COc1ccccc1OCc1ccc(C(=O)NC(C)(C)C)o1	?	.	3.8%[0.365 µM]	-28.8%	-3.3%
CSc1ccccc1NC(=O)COC(=O)CSc1ccc(C)cc1	-2.0%	.	.	-2.4%	.
COc1ccc(OC)c(NC(=O)C2CCN(Cc3cnn(-c4ccccc4)c3-n3cccc3)CC2)c1	?	-11.2%	14.7%	16.4µM*	8.0%
CCCNC(=O)C1(C)CCN(Cc2cc(C)n(C)n2)C1 (stereo not given)	0.9%	.	.	-18.3%	.
O=C(OCc1nc2scc(-c3ccccc3)c2c(=O)[nH]1)c1cc(Cl)ccc1[N+](=O)[O-]	-28.3%	?	11.2µM*	?	9.5%
CCCN(Cc1ccccc1)C(=S)Nc1ccc(SC(F)F)cc1	?	?	8.91µM*	1.7%	4.9%
C=CCC[C@H](CCCCC)OC(=O)/C=C/[C@H](O)[C@@H](O)C[C@H](O)CC=C	25.9µM*	.	.	?	.
CCCN(CCC)C(=O)Cn1c(=O)n(-c2cccc(C)c2)c(=O)c2c1c1cc(OC)ccc1n2C	23.1µM*	.	.	14.6µM*	-5.9%
OC(CBr)C[n+]1cc(Br)cc2ccccc21 (stereo not given)	8.91µM*	.	.	7.08µM*	.
O=C(CC1Sc2ccccc2NC1=O)OCC(=O)N1CCc2ccccc21 (stereo not given)	?	15.7%	?	-15.4%	3.1%
Cc1ccc(S(=O)(=O)NN=C(c2ccccc2)c2cccs2)cc1	11.6µM*	.	.	-19.2%	.
O=c1c2ccccc2[nH]c(=S)n1CCCN1CCOCC1	9.3%	-8.9%	?	3.0%	3.0%
NC(=O)c1ccsc1NC(=O)c1ccc(S(=O)(=O)N2CCCc3ccccc32)cc1	18.4µM*	-12.4%	?	16.4µM*	-1.3%
O=C(c1ccccc1F)N1CCC2CC1c1cc(-c3ccc4c(c3)OCO4)ccc12 (stereo not given)	20.6µM*	.	.	?	.
O=C(NCCc1cccs1)C1CC1	-2.8%	6.4%	3.9%	4.3%	2.7%
Cc1cc(C)cc(N(CC(=O)Nc2ccc(-c3nc4ccc(C)cc4s3)cc2)S(C)(=O)=O)c1	14.6µM*	-10.0%	-16.1%	23.1µM*	5.8%
CC(OC(=O)c1cc(Br)ccc1O)C(=O)Nc1ccc(S(=O)(=O)N2CCCC2)cc1 (stereo not given)	16.4µM*	.	.	?	0.0%
SMILES	TDP1 cell noCPT	Gal4-VP16 FLuc	RORgamma inh	DT40 TDP1 CPT	TDP1 inh
C/C(=N\NC(=O)c1cnccn1)c1ccc([N+](=O)[O-])cc1	-3.2%	8.9%	12.7%	8.2%	5.1%
OC(c1ccc(Cl)cc1)c1ncc(-c2cccc(C(F)(F)F)c2)[nH]1 (stereo not given)	20.6µM*	.	.	?	.
CCCCCCCC/C=C\C/C=C\C=C\C(O)CCCC(=O)O (stereo not given)	.	0.4%	-5.5%	.	6.9%
CC(=O)Nc1ccc(C(=O)N2CCCCC2c2cc(C(=O)Nc3ccccc3)no2)cc1 (stereo not given)	-16.3%	.	.	-27.4%	.
COCCNC(=O)c1onc(CSc2ccccc2)c1C(=O)NCCOC	-1.2%	.	.	-7.7%	-2.3%
CCOC(=O)C1CCCCN1C(=O)c1ccc2nc(Cc3ccc(OC)cc3)oc2c1 (stereo not given)	?	-0.2%	28.2%	?	4.6%
CCOc1cc(/C=C2\C(=O)N(CCc3ccc(OC)c(OC)c3)C(C)=C2C(=O)OC)ccc1O	23.1µM*	?	?	?	5.5%
Cc1ccc(-n2nc3c(=O)n(CCCC(=O)NCc4ccc(Cl)cc4)nc(C)c3c2C)cc1	13µM*	-9.8%	-1.1%	23.1µM*	-16.8%
COCCNC(=O)C1(C)CCCN(Cc2ccc(Cl)nc2)C1 (stereo not given)	5.0%	.	.	-3.8%	.
CCOC(=O)c1c(C)nc(C)c(C(=O)OCC)c1-c1cccc(N)c1	?	-12.3%	13.6%	-9.6%	-4.9%
O=C(Nc1cccc2ccccc12)c1ccc([N+](=O)[O-])cc1	?	-4.1%	7.9%	-6.6%	1.3%
Cn1c(=O)c2c3c(sc2n2c(SCC(=O)c4ccccc4)nnc12)COC(C)(C)C3	.	-3.9%	9.0%	.	4.9%
CCc1ccccc1NC(=S)N(Cc1cccs1)C1CCCC1	-26.8%	14.8%[10 µM]	11.2µM*	-19.0%	0.0%
Cc1ccccc1C(=O)Nc1ccc(-c2nc3ccc(C(=O)c4ccccc4)cc3[nH]2)cc1	5.17µM*	-12.4%	42.8%	9.2µM*	5.4%
C=CCC[C@@H](Cc1ccc(F)cc1)C(=O)OC[C@@H](Cc1ccccc1)NC(=O)[C@H](CC=C)CC(=O)NCCO	13µM*	.	.	9.2µM*	0.7%
COc1cc(-n2c(C)nc3cc(C(=O)NCCN4CCOCC4)ccc32)cc(OC)c1OC	.	10.8%	-27.8%	.	1.9%
CC(C)Cn1c([N+](=O)[O-])nc2c1c(=O)[nH]c(=O)n2C	4.61µM*	?	8.91µM*	3.26µM*	0.0%
CC(=O)Nc1ccc(/C=C/c2ccnc3ccccc23)cc1[N+](=O)[O-]	?	.	.	1.41µM*	.
